Data published in PubChem BioAssay.
Unmarked numbers belong to inactive results. For some assays here: Results with a measured potency or affinity are listed apart. Active and inactive are the calls of the source. Unless noted, the rule behind the calls is not given here.

What was measured:
[1] = antimalarial activity against Dd2 strain (AID 2302;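 active = growth inhibition above 50% at the single 2 µM test dose, taken to imply half-maximal potency below 2 µM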;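 note: 0% = DMSO untreated growth and 100% = chloroquine plus artemisinin killed control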); details: P. falciparum Dd2 in RBCs, LDH growth readout, 72 h; at 2 µM; hits give high values
[2] = HepG2 cytotoxicity, primary screen, cytotoxicity control for P. falciparum antimalarial project, cell-based, ATP luminescence (AID 2303;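 active = inhibition above 50%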;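 note: 0% = DMSO wells and 100% = digitonin-killed cells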); details: HepG2 viability, 24-48 h, at 10 µM, hits give high values
[3] = biological target: L-lactate dehydrogenase (Plasmodium falciparum (isolate CDC / Honduras)) (UniProt Q27743); experiment: PfLDH activity inhibition – cell lysate, 3D7 strain, counter-screen for P. falciparum growth inhibition project (AID 2304);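 note: 0% = vehicle and 100% = reference inhibitor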; details: P. falciparum 3D7 crude extract, LDH APAD/NBT absorbance; at 2 µM; hits give high values
Chain of L-lactate dehydrogenase (Plasmodium falciparum (isolate CDC / Honduras)) (Q27743 whole entry, looked up): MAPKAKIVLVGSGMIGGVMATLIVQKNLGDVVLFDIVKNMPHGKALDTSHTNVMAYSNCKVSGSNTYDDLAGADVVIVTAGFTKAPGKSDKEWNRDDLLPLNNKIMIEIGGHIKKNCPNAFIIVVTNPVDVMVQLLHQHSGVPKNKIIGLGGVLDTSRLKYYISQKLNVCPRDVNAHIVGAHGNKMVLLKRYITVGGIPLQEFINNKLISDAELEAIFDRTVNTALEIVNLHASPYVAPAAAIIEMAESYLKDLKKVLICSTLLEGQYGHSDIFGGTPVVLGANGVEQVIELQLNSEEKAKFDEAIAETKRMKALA

[4] = inhibition of 3D7 malaria parasite growth – strain 3D7 (AID 2306);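 note: 0% = DMSO wells and 100% = chloroquine plus artemisinin control wells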; details: P. falciparum 3D7 erythrocytic growth, LDH absorbance, 72 h; at 2 µM; hits give high values
[5] = biological target: Calcium-dependent protein kinase 1 (Plasmodium falciparum (isolate 3D7)) (UniProt P62344); experiment: PfCDPK1 kinase inhibitors, biochemical, TCAMS library (AID 1159585; cut-off not given, nearly all actives have IC50 up to about 0.98 µM;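 note: inhibitors leave more ATP so luminescence rises with inhibition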); details: recombinant PfCDPK1, Kinase-Glo ATP depletion luminescence
Chain of Calcium-dependent protein kinase 1 (Plasmodium falciparum (isolate 3D7)) (P62344 whole entry, looked up): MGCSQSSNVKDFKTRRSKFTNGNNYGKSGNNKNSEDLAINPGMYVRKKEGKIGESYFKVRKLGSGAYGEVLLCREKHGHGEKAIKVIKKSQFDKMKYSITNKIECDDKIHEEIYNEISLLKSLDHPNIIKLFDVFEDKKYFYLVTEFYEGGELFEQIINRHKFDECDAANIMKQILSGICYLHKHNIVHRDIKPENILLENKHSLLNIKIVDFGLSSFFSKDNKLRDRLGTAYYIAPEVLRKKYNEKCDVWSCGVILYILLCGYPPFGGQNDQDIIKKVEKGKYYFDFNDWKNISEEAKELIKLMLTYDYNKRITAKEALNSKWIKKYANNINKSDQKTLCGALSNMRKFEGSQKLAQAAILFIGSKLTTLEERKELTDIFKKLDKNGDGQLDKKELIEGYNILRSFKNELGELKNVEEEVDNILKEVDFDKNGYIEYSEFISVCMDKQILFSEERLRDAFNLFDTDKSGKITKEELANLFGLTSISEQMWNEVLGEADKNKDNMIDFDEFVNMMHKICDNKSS

[6] = biological target: Plasmodium falciparum protein kinase 6 (PK6, PF3D7_1337100) (UniProt Q8IDW1); experiment: PfPK6 kinase inhibitors, biochemical, TCAMS library (AID 1159586); details: recombinant PfPK6, Kinase-Glo ATP depletion luminescence
Chain of Plasmodium falciparum protein kinase 6 (PK6, PF3D7_1337100) (Q8IDW1 1-305): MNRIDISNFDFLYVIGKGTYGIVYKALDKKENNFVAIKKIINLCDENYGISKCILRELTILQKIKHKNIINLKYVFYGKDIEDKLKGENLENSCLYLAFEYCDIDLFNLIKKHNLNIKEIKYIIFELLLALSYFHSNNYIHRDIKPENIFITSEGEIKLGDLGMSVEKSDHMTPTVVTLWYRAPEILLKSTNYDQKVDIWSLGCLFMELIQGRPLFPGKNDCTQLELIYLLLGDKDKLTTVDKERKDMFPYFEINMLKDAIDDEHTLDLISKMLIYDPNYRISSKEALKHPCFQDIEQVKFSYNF

[7] = biological target: Protein kinase 7 (PK7), Plasmodium falciparum 3D7 (PF3D7_0213400) (UniProt Q7YTF7); experiment: inhibition of Plasmodium PK7 catalytic activity – biochemical, TCAMS antimalarial set, Kinase-Glo luminescence (AID 1159587); details: recombinant PfPK7, Kinase-Glo ATP depletion luminescence
Chain of Protein kinase 7 (PK7), Plasmodium falciparum 3D7 (PF3D7_0213400) (Q7YTF7 1-343): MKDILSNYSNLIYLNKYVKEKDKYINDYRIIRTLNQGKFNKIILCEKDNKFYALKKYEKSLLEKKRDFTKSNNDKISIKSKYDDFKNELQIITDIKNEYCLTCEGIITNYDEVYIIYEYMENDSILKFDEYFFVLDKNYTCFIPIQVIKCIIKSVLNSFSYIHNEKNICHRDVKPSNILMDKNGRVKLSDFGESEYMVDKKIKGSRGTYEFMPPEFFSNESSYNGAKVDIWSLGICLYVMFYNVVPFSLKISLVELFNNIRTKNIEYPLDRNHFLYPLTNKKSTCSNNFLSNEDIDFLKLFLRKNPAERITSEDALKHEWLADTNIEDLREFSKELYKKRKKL

[8] = biological target: Calcium-dependent protein kinase 4 (Plasmodium falciparum (isolate 3D7)) (UniProt Q8IBS5); experiment: PfCDPK4 kinase inhibitors, biochemical, TCAMS library (AID 1159588; cut-off not given, nearly all actives have IC50 up to about 0.91 µM); details: recombinant PfCDPK4, Kinase-Glo ATP depletion luminescence
Chain of Calcium-dependent protein kinase 4 (Plasmodium falciparum (isolate 3D7)) (Q8IBS5 whole entry, looked up): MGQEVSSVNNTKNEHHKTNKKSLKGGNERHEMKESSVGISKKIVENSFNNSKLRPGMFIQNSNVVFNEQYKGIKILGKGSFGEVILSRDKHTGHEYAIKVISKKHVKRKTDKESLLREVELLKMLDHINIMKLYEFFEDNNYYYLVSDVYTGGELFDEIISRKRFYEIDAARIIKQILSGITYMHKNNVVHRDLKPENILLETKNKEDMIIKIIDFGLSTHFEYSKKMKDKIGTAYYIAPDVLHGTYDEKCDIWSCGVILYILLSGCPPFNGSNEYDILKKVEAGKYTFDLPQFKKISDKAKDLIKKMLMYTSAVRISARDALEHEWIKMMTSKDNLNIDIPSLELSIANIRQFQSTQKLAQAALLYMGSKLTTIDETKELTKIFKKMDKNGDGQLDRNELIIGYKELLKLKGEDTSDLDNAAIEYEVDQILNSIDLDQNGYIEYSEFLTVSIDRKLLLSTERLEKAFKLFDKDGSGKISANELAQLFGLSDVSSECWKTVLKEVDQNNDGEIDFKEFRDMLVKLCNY

Row | Compound | growth inhibition [1] | inhibition [2] | inhibition [3] [%] | growth inhibition [4] | outcome [5] | outcome [6] | outcome [7] | outcome [8]
1 | COc1ccc(Cn2c(Nc3cccc(C(F)(F)F)c3)nc3cc(C(=O)NCCCN(C)C)ccc32)cc1Cl | 3% | 15% | -7 | 90% (active) | inactive | inactive | inactive | inactive
2 | COc1ccccc1-c1csc(C(=O)NC2CCCCN(Cc3ccc(C(C)(C)C)cc3)C2)c1 (stereo not drawn) | 8% | 13% | -5 | 99% (active) | inactive | inactive | inactive | inactive
3 | COc1ccc(C(O)CNC(C)CCc2ccccc2)cc1C(F)(F)F (stereo not drawn) | 100% (active) | 3% | 1 | 99% (active) | inactive | inactive | inactive | inactive
4 | Cc1ccc(C(=O)Nc2ccc(F)c(F)c2F)cc1S(=O)(=O)N1CCCCC1 | 69% (active) | 3% | -8 | 92% (active) | inactive | inactive | inactive | inactive
5 | NC1CCN(Cc2cccc(-c3ccc(-c4nc5ccc(C(F)(F)F)cc5[nH]4)cc3)c2)C1 (stereo not drawn) | 97% (active) | 21% | -9 | 99% (active) | inactive | inactive | inactive | inactive
6 | COc1ccc(CNC2CCN(C)CC2)cc1-c1ccc(OC)c(S(=O)(=O)NCc2ccccc2)c1 | 95% (active) | 10% | 5 | 99% (active) | inactive | inactive | inactive | inactive
7 | Cc1ccc(F)cc1-c1cc(N2CCCN(C(=O)c3ccc(Br)o3)CC2)ncn1 | 91% (active) | 0% | 0 | 94% (active) | inactive | inactive | inactive | inactive
8 | COc1ccc(CNc2nc(NCCc3ccccc3)c3cc(OC)c(OC)cc3n2)cc1OC | 101% (active) | 48% | 3 | 100% (active) | inactive | inactive | inactive | inactive
9 | N#Cc1ccc(C=Cc2nccc3c2[nH]c2ccccc23)cc1 | 28% | 33% | 0 | 97% (active) | inactive | inactive | inactive | inactive
10 | CSc1ccc2ccccc2c1CCNCCCCNCCc1c(SC)ccc2ccccc12 | 60% (active) | 99% (active) | 3 | 101% (active) | inactive | inactive | inactive | inactive
11 | c1ccc(CN2CCCN(c3ccc4c(c3)CCN(Cc3ccc(-c5ncc[nH]5)cc3)CC4)CC2)cc1 | 73% (active) | 6% | 2 | 100% (active) | inactive | inactive | inactive | inactive
12 | COc1cccc2c(NN=Cc3ccc(Cl)cc3)ccnc12 | 39% | 26% | 5 | 99% (active) | inactive | inactive | inactive | inactive
13 | COc1cc(C)cc(CN2CCC(Cc3ccccc3)CC2)c1O | 94% (active) | 35% | 0 | 97% (active) | inactive | inactive | inactive | inactive
14 | COc1ccc(Nc2nccc(-c3ccc(NC(=O)c4cc5cc(F)ccc5[nH]4)cc3)n2)cc1 | 26% | 21% | -2 | 91% (active) | inactive | inactive | inactive | inactive
15 | COc1cc2nccc(Nc3cccc(Oc4ccccc4)c3)c2cc1OC | 95% (active) | 25% | -2 | 102% (active) | inactive | inactive | inactive | inactive
16 | O=C(C=CC(=O)N1CCCCC1)NCc1ccccc1 | -3% | 6% | -2 | 100% (active) | inactive | inactive | inactive | inactive
17 | CC(C)COc1ccc(C(O)C(CN2CCCCC2)c2ccccc2)cc1 (stereo not drawn) | 89% (active) | 11% | -11 | 93% (active) | inactive | inactive | inactive | inactive
18 | O=C(/C=C/c1ccc([N+](=O)[O-])cc1)N1CCC(NS(=O)(=O)c2cccc(C(F)(F)F)c2)CC1 | 8% | -2% | -1 | 94% (active) | inactive | inactive | inactive | inactive
19 | COc1cccc(C2CCN(CCN3CCC(NC(=O)c4ccc(-c5ccc(C(F)(F)F)cc5)cc4)CC3)CC2)c1 | 99% (active) | 46% | -7 | 99% (active) | inactive | inactive | inactive | inactive
20 | O=C(Nc1ccc2oc(-c3ccc(Cl)cc3Cl)nc2c1)c1ccc([N+](=O)[O-])o1 | 78% (active) | 39% | 3 | 95% (active) | inactive | inactive | inactive | inactive
21 | Cc1[nH]c(C)c(-c2ccc(-c3ccc(C(F)(F)F)cc3C(F)(F)F)nc2)c(=O)c1Br | 97% (active) | 30% | 5 | 97% (active) | inactive | inactive | inactive | inactive
22 | O=C(Nc1ccc(C(=O)N(Cc2ccc3c(c2)OCO3)C2CCCC2)cc1)c1cccs1 | 95% (active) | 14% | 4 | 97% (active) | inactive | inactive | inactive | inactive
23 | Cc1ccc(O)c(-c2cc(C(=O)Nc3ccc(S(=O)(=O)N4CCCCCC4)cc3)[nH]n2)c1 | 80% (active) | 25% | 4 | 100% (active) | inactive | inactive | inactive | inactive

Row | Compound | growth inhibition [1] | inhibition [2] | inhibition [3] [%] | growth inhibition [4] | outcome [5] | outcome [6] | outcome [7] | outcome [8]
24 | COc1ccc(NC(=O)C2c3ccccc3C(=O)N(C3CCCC3)C2c2cccs2)c(OC)c1 (stereo not drawn) | 54% (active) | 3% | 4 | 84% (active) | inactive | inactive | inactive | inactive
25 | COc1cc2cc(C(=O)Nc3ccccc3)c(N)nc2cc1OC | -2% | 0% | -1 | 90% (active) | inactive | inactive | inactive | inactive
26 | NC(=O)c1cc(-c2ccccc2)cc2c(C3CCC(NCc4ccccc4)C3)c[nH]c12 (stereo not drawn) | 30% | 99% (active) | -7 | 95% (active) | inactive | inactive | inactive | inactive
27 | COc1ccc(NC(=O)Nc2cccc(-c3cccc(-c4nc5ccc(F)cc5[nH]4)c3)c2)cc1 | 39% | 59% (active) | 5 | 99% (active) | inactive | inactive | inactive | inactive
28 | O=S(=O)(NC1CCN(c2ccnc3cc(Cl)ccc23)C1)c1cccc(F)c1 (stereo not drawn) | 88% (active) | 19% | 5 | 98% (active) | inactive | inactive | inactive | inactive
29 | COc1ccc(CN2CCCN(Cc3cccc(NC(=O)c4ccc(-c5ccccc5)cc4)c3)CC2)cc1 | 24% | 37% | 1 | 94% (active) | inactive | inactive | inactive | inactive
30 | C[C@H](Cc1ccc(Oc2ccc(C[C@@H](C)NC[C@H](O)c3cccc(Cl)c3)cc2)cc1)NC[C@H](O)c1cccc(Cl)c1 | 96% (active) | 99% (active) | -3 | 100% (active) | inactive | inactive | inactive | inactive
31 | CCOc1ccc(OCCCON2C(N)=NC(N)=NC2(C)C)cc1 | 94% (active) | 63% (active) | -9 | 97% (active) | inactive | inactive | inactive | inactive
32 | OCCNc1nc(Nc2ccc(F)cc2)nc2ccccc12 | 73% (active) | 10% | 3 | 94% (active) | inactive | inactive | inactive | inactive
33 | Cc1ccc(Nc2nccc(Nc3ccc4c(C)[nH]nc4c3)n2)cc1F | 1% | 6% | 4 | 95% (active) | inactive | inactive | inactive | inactive
34 | CCNc1cc(C(=O)N[C@@H](Cc2ccccc2)[C@H](O)CNC(C)(C)CCCC(C)C)cc(N2CCCCS2(=O)=O)c1 | 98% (active) | 5% | 2 | 98% (active) | inactive | inactive | inactive | inactive
35 | Cc1ccoc1C(=O)Nc1cccc(-c2cccc(-c3nc4ccccc4[nH]3)c2)c1 | 20% | 43% | -2 | 85% (active) | inactive | inactive | inactive | inactive
36 | Cc1nn(-c2ccccc2)c2sc(C(=O)N(CCCN(C)C)c3nc(-c4ccccc4)cs3)cc12 | 36% | 99% (active) | -2 | 95% (active) | inactive | inactive | inactive | inactive
37 | CN1CCN(Cc2nc(-c3ccc4c(Nc5ccc(Oc6ccccc6)cc5)ccnc4c3)cs2)CC1 | 99% (active) | 15% | 0 | 100% (active) | inactive | inactive | inactive | inactive
38 | FC(F)(F)c1ccc2nc(-c3ccc(-c4cccc(CNCC5CCCO5)c4)cc3)[nH]c2c1 (stereo not drawn) | 100% (active) | 36% | -5 | 101% (active) | inactive | inactive | inactive | inactive
39 | O=C(CCN1CCCCC1)Nc1ccc(Nc2nccc(NCC(O)c3ccccc3)n2)cc1 (stereo not drawn) | 60% (active) | 18% | -1 | 102% (active) | inactive | inactive | inactive | inactive
40 | CN1CCC(Oc2ccc(CN3CC[C@H](NC(=O)c4ccc(Cl)c(F)c4)C3)c3ccccc23)C1 (stereo partly drawn) | 65% (active) | 51% (active) | 3 | 101% (active) | inactive | inactive | inactive | inactive
41 | CCOc1cccc(C(=O)Nc2ccc(-c3nc4ccccc4[nH]3)cc2)c1 | 30% | 40% | -1 | 96% (active) | inactive | inactive | inactive | inactive
42 | CC1(C)N=C(N)NC(Nc2ccc(Cl)cc2)=N1 | -1% | 8% | -2 | 97% (active) | inactive | inactive | inactive | inactive
43 | O=C(Nc1cccc(-c2ccc(CN3CCC(O)CC3)cc2)c1)c1cccc(Cl)c1 | 2% | 11% | -11 | 96% (active) | inactive | inactive | inactive | inactive
44 | CCc1cc2c3c(N)nc(N)nc3ccc2n1CC | -2% | 62% (active) | -1 | 93% (active) | inactive | inactive | inactive | inactive
45 | CCNC(=O)c1cc(S(=O)(=O)N2CCN(c3ccccn3)CC2)cs1 | 94% (active) | 7% | 1 | 97% (active) | inactive | inactive | inactive | inactive
46 | CC(=NN=C(N)N)c1ccc2c(c1)Cc1ccccc1-2 | 10% | 44% | 5 | 101% (active) | inactive | inactive | inactive | inactive
